# High-throughput results deposited in PubChem by several laboratories.
# A selection: hits, their analogues and other compounds. The true share with any hit is near 2.2%.
# SUMO Mot1 rescue = SUMOylation pathway inhibition by Mot1-301 growth rescue; AID 2716; S. cerevisiae Mot1-301 growth rescue, ATP luminescence, 38.5C; percent above DMSO median, 100 means doubled; growth rescue, % at 18.8 µM; 320,000 tested, 1% active;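 active means every valid replicate shows activation above 250% relative to neutral control wells; inactive means the rest, any valid replicate at or below 250%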
# SKN-1 inh = inhibitors of C. elegans SKN-1; C. elegans VP596 Pgst-4::GFP/RFP ratio, acrylamide-induced, 24 h; inhibition, % at 21.8 µM; 360,000 tested, 0.49% active;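 active means interference check ratio from 0.5 to 1.5 plus GFP to RFP signal ratio inhibition reaching or exceeding a fixed threshold, cut at about 30% in these data, passing the limit was not always enough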
# sPLA2-III inh = Inhibits HGIII-sPLA2 liposome hydrolysis, primary screen; AID 743126; QFRET BODIPY PC-A2 liposome hydrolysis, fluorescence; Q9NZ20; 370,000 tested, 0.56% active; inhibition, % at 12.2 µM;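 active means inhibition above mean plus 3 SD of compounds lying within the high and low control bounds, cut at about 19% in these data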
# Target sequence (Q9NZ20 whole entry, looked up): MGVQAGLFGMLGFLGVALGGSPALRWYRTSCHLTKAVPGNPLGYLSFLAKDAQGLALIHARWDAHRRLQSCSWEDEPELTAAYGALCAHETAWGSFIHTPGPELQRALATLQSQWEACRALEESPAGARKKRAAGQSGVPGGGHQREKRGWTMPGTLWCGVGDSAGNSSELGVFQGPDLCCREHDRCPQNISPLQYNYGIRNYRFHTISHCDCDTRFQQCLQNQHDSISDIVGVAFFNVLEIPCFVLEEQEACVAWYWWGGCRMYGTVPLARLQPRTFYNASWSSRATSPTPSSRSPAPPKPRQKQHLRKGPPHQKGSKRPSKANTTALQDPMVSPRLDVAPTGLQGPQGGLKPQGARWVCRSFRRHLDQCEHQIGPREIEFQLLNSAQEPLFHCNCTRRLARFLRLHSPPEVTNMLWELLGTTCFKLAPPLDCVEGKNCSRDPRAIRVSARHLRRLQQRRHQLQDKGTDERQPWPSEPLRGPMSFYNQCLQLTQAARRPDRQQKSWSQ
# Efflux pump mplx = inhibitors of Candida antifungal efflux pumps expressed in yeast; S. cerevisiae Candida pump triplex, Nile Red efflux; inhibition, % at 10 µM; 330,000 tested, 0.44% active; AID 485275;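 active means plate passing quality check with inhibition over a set limit, or well fluorescence over plate mean plus 4 SD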;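 further: Nile Red retained in pooled yeast measured as flow cytometry median fluorescence; higher means more Nile Red kept so more efflux inhibition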
# Hits are given with their value; . = inactive; / = not tested or not shown.
SMILES,SUMO Mot1 rescue,SKN-1 inh,sPLA2-III inh,Efflux pump mplx
CCCN1CCCCC(NC(=O)OC(C)(C)C)C1=O (centres undefined),/,/,.,/
COc1ccccc1NC(=O)c1ccc(CN2CCOCC2)cc1,.,36.0,.,.
CCOc1ccc(Nc2ccc([N+](=O)[O-])c3nonc23)cc1,.,36.7,.,.
O=C(Cc1cccs1)Nc1ccc(F)c(S(=O)(=O)N2CCOCC2)c1,/,.,.,.
Cc1cccc(CC(=O)NCC(=O)NCc2cc(=O)n(C)c(=O)n2C)c1,.,.,.,.
COc1ccc(CN2C(=O)CS/C2=N/N=C/c2ccccc2)cc1,.,52.6,.,.
O=C(/C=C/c1ccc(Cl)cc1Cl)NC(=S)Nc1ccccn1,.,38,.,.
C[C@H]1CN([C@@H](C)CO)C(=O)c2cc(-c3cccc(C#N)c3)cnc2O[C@H]1CN(C)C(=O)c1ccccn1,/,.,.,/
CCCCCCn1c(N2CCN(c3cccc(Cl)c3)CC2)nc2c1c(=O)[nH]c(=O)n2C,.,37.8,.,.
O=C(Nc1ccc2nc3n(c(=O)c2c1)CCCCC3)C(=O)N1CCN(c2ccccc2)CC1,.,.,.,.
COc1ccc(Cl)cc1NC(=O)CN1CCN(S(=O)(=O)N2CCOCC2)CC1,291,.,.,.
O=C(O)c1ccc2c(c1)CCCN2,.,38,.,.
CCCN1CCN(CC(=O)Nc2nc3ccccc3s2)CC1,.,.,.,.
COCCN1C(=O)CC(NNC(=O)c2ccc(S(=O)(=O)N3CCCC3)cc2)C1=O (centres undefined),.,100.6,.,.
Cc1ccc(S/C=C\C(=O)c2ccccc2)cc1,.,42.5,.,.
Cc1cccc(CSCc2ccc(C(=O)NCC3CCCO3)o2)c1 (centres undefined),315.0,.,.,.
Clc1ccc(NCc2cccnc2)cc1,.,.,.,.
CCCn1nc(CC(=O)O)c2ccccc2c1=O,.,.,.,.
O=C(OCC12CC3CC(CC(C3)C1)C2)c1ccc(NCc2cc(O)ccc2O)cc1,/,.,29.1,/
COc1ccc(CC(=O)Nc2cc(S(=O)(=O)N3CCOCC3)ccc2N2CCCC2)cc1,/,.,.,/
S=C(Nc1ccccc1)N1CCn2cccc2C1c1cccnc1 (centres undefined),.,.,.,.
COc1cccc(NC(=O)NNC(=O)c2ccc3c(c2)NC(=O)C(C)(C)O3)c1,.,40,.,.
O=C(Nc1ccc(CN2CCOCC2)cc1)c1cc2ccccc2o1,.,56.2,.,.
CC(NC(=O)COc1cccc(Br)c1)C(=O)O (centres undefined),997,.,.,.
CCN1C(=O)c2cccc3c(S(=O)(=O)Nc4ccccc4)ccc1c23,.,.,/,.
SMILES,SUMO Mot1 rescue,SKN-1 inh,sPLA2-III inh,Efflux pump mplx
Nc1nc2c(ncn2[C@@H]2O[C@H](CNC(=O)[C@H](N)Cc3ccccc3)[C@@H](O)[C@H]2O)c(=O)[nH]1,/,.,.,/
Cc1ccccc1CC(=O)N1CCC(n2nnc3ncccc32)CC1,/,/,.,/
CCCCCCCCN1C(=O)[C@@H](CC(=O)N2CCSCC2)C[C@@]2(C(=O)OC)C1=C[C@H](C1CCCC1)O[C@@H]2C,/,/,.,/
N#C/C(=C\c1ccc(Cl)cc1)c1nc(-c2ccco2)cs1,.,.,.,.
COc1cc(/C=N/O)cc(Cl)c1OC,328,.,.,.
CCOc1ccc([N+](=O)[O-])c(N)c1,.,.,.,.
COc1ccc(C(=O)NCCc2cnc[nH]2)cc1OC,282,.,.,.
CCCc1cc(C(=O)Nc2nccs2)cs1,.,33,.,.
CCCOc1c(Br)cc(C(N)=O)cc1OCC,315.9,.,.,.
O=C1CN(C(=O)c2ccc(Br)o2)C(c2ccccc2)c2cc(Br)ccc2N1 (centres undefined),.,58.9,.,.
Fc1ccc(-c2cc(-c3cccs3)cc(-c3ccccc3)n2)cc1,.,.,.,.
CC(NC(=O)CN(C)CC(=O)Nc1cccc(F)c1)c1ccccc1 (centres undefined),.,.,.,.
Cc1cccn2c(=O)c(C=O)c(N3CCCCCC3)nc12,.,37.3,/,.
Cn1c(=NC(=O)COc2ccccc2)sc2cccc(F)c21,.,.,.,.
O=C(COC(=O)c1ncc(Cl)c(Cl)c1Cl)Nc1ccccc1OC(F)F,.,.,.,.
CN(C)CCCO[C@@H]1[C@H]2OC(C)(C)O[C@H]2O[C@@H]1[C@H](O)CO,.,43.6,.,.
COc1ccc2[nH]c(=O)c(CN(CCc3ccccc3)C(C)=O)cc2c1,.,.,.,.
c1ccc(-c2cnc(-c3ccccc3)nn2)cc1,.,52,.,.
CCC(C)NC(=O)C1CCC(CNS(=O)(=O)c2ccc3c(c2)N(C(C)=O)CCO3)CC1 (centres undefined),.,.,.,.
CC(C#N)(Nc1ccc(Cl)cc1)c1cccnc1 (centres undefined),306,.,.,.
COc1ccccc1C(=O)Nc1ccc(Br)c2cccnc12,.,39,.,.
CN(CC(=O)Nc1nc2ccccc2s1)S(=O)(=O)c1ccc(Br)cc1,.,.,.,.
COC(=O)C1=C(C)Nc2c(c(=O)n(C)c(=O)n2C)C1c1ccc(C)cc1 (centres undefined),.,.,.,.
Fc1ccccc1Nc1nc(N2CCOCC2)nc(N2CCOCC2)n1,.,.,.,.
CC(=O)Nc1cc(NC(C)=O)cc(C(=O)OCC(=O)Nc2ccc(S(=O)(=O)NC3=NCCCCC3)cc2)c1,.,.,.,.
SMILES,SUMO Mot1 rescue,SKN-1 inh,sPLA2-III inh,Efflux pump mplx
C[C@H]1[C@H](NCc2cccnc2)CC[C@@]23CCCN2C(=O)CCC[C@@H]13,/,/,.,/
CCCCNC(=O)C(=O)Nc1ccc2c(c1)N(S(=O)(=O)c1cccs1)CCC2,/,.,.,/
Cc1c(C)n(Cc2ccccc2)c2ccc(C(=O)OCCN(C)C)cc12,.,36.2,.,.
CCc1ccc(-c2cn(C3CCCCC3)c(=S)[nH]2)cc1,.,.,23,.
CCOc1ccccc1CNc1ccc(O)cc1,/,42,.,/
CCN(CC)CCN1C(=O)C(=O)/C(=C(/O)c2cnn(-c3ccccc3)c2C)C1c1ccc(C)o1 (centres undefined),.,46,.,.
COCc1cc(N2CCNC[C@@H]2C)ccc1N1C[C@@H](C)O[C@@H](C)C1,/,/,.,/
C#CCOCCOCCOCCNc1nc(N2CCN(C(=O)CCCCCCCCCCNC(=O)[C@H]([C@@H](C)CC)n3cc(CCCCN=C(N)N)nn3)CC2)nc(N2CCN(C(=O)CCCCCCCCCCNC(=O)[C@H](CCCN=C(N)N)n3cc(C[C@@H](C)CC)nn3)CC2)n1,.,/,/,6.2
COc1ccc(N=C2Sc3ccccc3[C@@H]3C[C@H]4[C@H](CON4C)CN23)c(OC)c1,/,/,.,/
Cc1ccc(S(=O)(=O)Oc2ccc(/C=C(/NC(=O)c3ccccc3)C(=O)O)cc2)cc1,700,.,.,.
O=C(NCCc1ccccc1)C(=O)NCC1CCCN1S(=O)(=O)c1cccs1 (centres undefined),355,.,.,.
CC1CCN(C(=O)c2ncn3c2c(=O)[nH]c2ccccc23)CC1,/,.,.,/
O=c1c(-c2ccc(Cl)cc2)c[nH]n1-c1ccccc1,.,.,.,.
Cn1c(SCC(=O)c2ccccc2)nnc1C1COc2ccccc2O1 (centres undefined),.,.,.,.
